Records with an inconclusive call do not appear. Calls of active or inactive are those of the source. Unless noted, calls follow the shape of the dose curve; as a rule, active = well fitted curve in the direction sought with a large enough effect in the repeat runs; inconclusive = weak or mixed curves; inactive = no such curve, though single readings can be large; an effect the other way counts as inactive or inconclusive.
Key:
[1] = qHTS assay to identify small molecule agonists of the hypoxia (HIF-1) signaling pathway - cell viability counter screen (AID 1224844; calls by dose curve; also: nearly all actives have a fitted effect of over 50% in size; also: potency is read from the fitted curve at half-maximal effect)
How it was run: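 ME-180 HRE-bla cells, 2,000/well, 0.5% dialyzed FBS; 5 hr settle, 17 hr compound at 37C/5% CO2; CCF4-AM reporter read first, then CellTiter-Glo luminescence after 30 min RT.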

[2] = qHTS assay to identify small molecule agonists of H2AX (AID 1224845; active = well fitted activation curve with a large enough effect in the signal ratio in the repeat runs, not every such curve was filed as active; the % refers to the signal ratio; also: % is scaled to controls: 0 for no effect and ±100 for the full control effect)
How it was run: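 Wild-type CHO-K1 cells plated overnight, then exposed 3 hr at 37C to compounds at 15 concentrations (0.76% DMSO). Lysed, then HTRF anti-pH2AX(S139)-cryptate/anti-H2AX-d2 detection after 24 hr at room temperature; emissions 665 and 620 nm.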

[3] = qHTS assay to identify small molecule agonists of H2AX - cell viability counter screen (AID 1224847; calls by dose curve; also: top concentration of the series differs between compounds; % is scaled to controls: 0 for no effect and ±100 for the full control effect; nearly all actives have a fitted effect of over 30% in size)
How it was run: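 CHO-K1 cells plated overnight at 37C, then exposed 3 h at 37C to compounds at 15 concentrations (0.76% DMSO final). Viability by CellTiter-Glo luminescence after 30 min at room temperature.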

[4] = qHTS RealTime-Glo MT Cell Viability Assay in HepG2 cells - 24 hour (AID 1224867); also: % is scaled to controls: 0 for no effect and ±100 for the full control effect; nearly all actives have a fitted effect of over 50% in size
How it was run: (§1)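 Real-time, nonlytic viability: 600 HepG2 cells/well mixed with NanoLuc enzyme plus prosubstrate; 5 h settle, compound (DMSO) added by pintool; luminescence monitored over 40 h at 37 C.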

[5] = qHTS RealTime-Glo MT Cell Viability Assay in HEK293 cells - 32 hour (AID 1224868); also: nearly all actives have a fitted effect of over 50% in size; also: potency is read from the fitted curve at half-maximal effect
How it was run: (§2)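 Cells + reagent dispensed (600 cells/well, HEK293) → 5 h at 37 C/5% CO2 → 23 nL compound in DMSO pinned → 40 h at 37 C → luminescence read at 0, 8, 16, 24, 32, 40 h.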

[6] = A CellTox Green Cytotoxicity Assay to monitor cytotoxicity in HEK293 cells - 0 hour (AID 1224869); also: % is scaled to controls: 0 for no effect and ±100 for the full control effect; nearly all actives have a fitted effect of over 50% in size
How it was run: (§3)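 Nonlytic real-time cytotoxicity: HEK293 + CellTox Green reagent plated, 5 h preincubation, pintool compound addition (23 nL in DMSO), 37 C for 40 h, fluorescence measured at successive time points.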

[7] = qHTS RealTime-Glo MT Cell Viability Assay in HepG2 cells - 40 hour (AID 1224870)
How it was run: (§4)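 HepG2 cells mixed with RealTime-Glo MT reagents (NanoLuc plus cell-permeant prosubstrate) were seeded at 600 cells/well, incubated 5 h at 37 C/5% CO2, then pinned with compounds in DMSO; nonlytic luminescence tracked viability during 40 h treatment.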

[8] = qHTS RealTime-Glo MT Cell Viability Assay in HEK293 cells - 16 hour (AID 1224872); also: nearly all actives have a fitted effect of over 50% in size; also: potency is read from the fitted curve at half-maximal effect
How it was run: as §2

[9] = qHTS RealTime-Glo MT Cell Viability Assay in HepG2 cells - 8 hour (AID 1224873); also: % is scaled to controls: 0 for no effect and ±100 for the full control effect; nearly all actives have a fitted effect of over 55% in size
How it was run: as §4

[10] = qHTS RealTime-Glo MT Cell Viability Assay in HEK293 cells - 40 hour (AID 1224874); conditions: RealTime-Glo luminescence; max response: hits give low values; also: nearly all actives have a fitted effect of over 50% in size; also: potency is read from the fitted curve at half-maximal effect; as to max response: % is scaled to controls: 0 for no effect and ±100 for the full control effect
How it was run: (§5)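 Cells were seeded together with NanoLuc luciferase and a prosubstrate that viable cells reduce to a luciferase substrate. After a 5 h incubation at 37 C/5% CO2, compounds were added and luminescence was measured repeatedly during 40 h of treatment.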

[11] = A CellTox Green Cytotoxicity Assay to monitor cytotoxicity in HEK293 cells - 24 hour (AID 1224875); also: % is scaled to controls: 0 for no effect and ±100 for the full control effect; nearly all actives have a fitted effect of over 45% in size
How it was run: as §3

[12] = A CellTox Green Cytotoxicity Assay to monitor cytotoxicity in HepG2 cells - 16 hour (AID 1224876); also: % is scaled to controls: 0 for no effect and ±100 for the full control effect; nearly all actives have a fitted effect of over 45% in size
How it was run: (§6)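 Read-out is fluorescence of a cyanine dye excluded from live cells that stains DNA of dead HepG2 cells, with signal proportional to cytotoxicity. Plates were read at 0, 8, 16, 24, 32 and 40 h after compound addition.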

[13] = qHTS RealTime-Glo MT Cell Viability Assay in HepG2 cells - 32 hour (AID 1224877); also: % is scaled to controls: 0 for no effect and ±100 for the full control effect; nearly all actives have a fitted effect of over 55% in size
How it was run: as §1

[14] = A CellTox Green Cytotoxicity Assay to monitor cytotoxicity in HepG2 cells - 24 hour (AID 1224878); also: % is scaled to controls: 0 for no effect and ±100 for the full control effect; nearly all actives have a fitted effect of over 45% in size
How it was run: as §6

[15] = A CellTox Green Cytotoxicity Assay to monitor cytotoxicity in HepG2 cells - 40 hour (AID 1224879); also: % is scaled to controls: 0 for no effect and ±100 for the full control effect; nearly all actives have a fitted effect of over 40% in size
How it was run: as §6

[16] = qHTS RealTime-Glo MT Cell Viability Assay in HEK293 cells - 0 hour (AID 1224880); also: top concentration of the series differs between compounds; % is scaled to controls: 0 for no effect and ±100 for the full control effect; nearly all actives have a fitted effect of over 45% in size
How it was run: as §5

[17] = qHTS assay to identify small molecule agonists of the hypoxia (HIF-1) signaling pathway (AID 1224846; active = well fitted activation curve with a large enough effect in the signal ratio in the repeat runs, not every such curve was filed as active; the % refers to the signal ratio; also: % is scaled to controls: 0 for no effect and ±100 for the full control effect)
How it was run: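 Cell line: CellSensor HRE-bla ME-180; 2,000 cells/well; 0.5% dialyzed FBS; 5 h preincubation; DMSO compound pin transfer; 17 h, 37C, 5% CO2; CCF4-AM added; bla FRET signal scored for activation.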

[18] = qHTS assay to identify small molecule antagonists of the estrogen related receptor (ERR) signaling pathway from Tox21 library (AID 1224848)
How it was run: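 Screening used an ERR reporter line supplied by NTP, exposed for 18 h at 37 C to library compounds delivered in DMSO. Signal was luciferase luminescence developed with ONE-Glo at room temperature for 30 min.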

[19] = qHTS assay to identify small molecule agonists of the estrogen related receptor (ERR) signaling pathway from Tox21 library (AID 1224849; calls by dose curve; also: % is scaled to controls: 0 for no effect and ±100 for the full control effect; nearly all actives have a fitted effect of over 15% in size); conditions: ERR reporter cell line, ONE-Glo luciferase, 18 h; at 92.4 µM (top of the series) unless noted
How it was run: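 ERR cells, 6 h pre-incubation 37 C/5% CO2; cpd in DMSO pinned; 18 h 37 C; ONE-Glo added, 30 min RT; luminescence read. Agonist mode, qHTS.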

[20] = A CellTox Green Cytotoxicity Assay to monitor cytotoxicity in HEK293 cells - 40 hour (AID 1224871)
How it was run: as §3

CN1CCN(C(=O)O[C@H]2c3nccnc3C(=O)N2c2ccc(Cl)cn2)CC1
inactive: Potency [1] | Potency [2] | Potency [3] | Potency [4] | Potency [5] | Potency [6] | Potency [7] | Potency [8] | Potency [9] | max response [10] 6.06% | Potency [11] | Potency [12] | Potency [13] | Potency [14] | Potency [15] | outcome [16]

CC(C=O)Cc1ccc2c(c1)OCO2 (stereo not drawn)
inactive: Potency [1] | Potency [2] | outcome [17] | Potency [3] | Potency [5] | Potency [6] | Potency [8] | Potency [9] | max response [10] 0.337% | Potency [11] | Potency [12] | Potency [13] | Potency [14] | Potency [15] | outcome [16]

CC1(C(=O)Nc2ccc(O)c(Cl)c2Cl)CCCCC1
inactive: Potency [1] | Potency [2] | outcome [17] | activity change, positive = activation [19] -35.4% | Potency [4] | Potency [6] | Potency [7] | Potency [9] | Potency [13] | outcome [16]
active: Potency [18] 61.1 µM

C1CCC(C2CCCCC2)CC1
active: Potency [1] 21.9 µM
inactive: Potency [2] | Potency [3] | activity change, positive = activation [19] -6.98% | Potency [4] | Potency [6] | Potency [7] | Potency [20] | Potency [8] | Potency [9] | Potency [11] | Potency [12] | Potency [13] | Potency [14] | Potency [15] | outcome [16]

C[C@]12CC[C@H]3[C@@H](CC=C4C[C@@H](O)CC[C@@]43C)[C@@H]1CC[C@@H]2O
inactive: Potency [1] | Potency [2] | Potency [3] | Potency [4] | Potency [5] | Potency [6] | Potency [7] | Potency [20] | Potency [8] | Potency [9] | max response [10] 8.6% | Potency [11] | Potency [12] | Potency [13] | Potency [14] | Potency [15] | outcome [16]

CCOP(=S)(OCC)Oc1nc(Cl)n(C(C)C)n1
inactive: Potency [1] | Potency [2] | outcome [17] | Potency [3] | Potency [5] | Potency [6] | Potency [7] | Potency [20] | Potency [8] | max response [10] 3.99% | Potency [11] | Potency [12] | Potency [13] | Potency [14] | Potency [15] | outcome [16]

COc1cc(OC)nc(Oc2cccc(Oc3nc(OC)cc(OC)n3)c2C(=O)O)n1
inactive: Potency [1] | Potency [2] | outcome [17] | Potency [5] | Potency [6] | Potency [7] | Potency [20] | Potency [9] | max response [10] -0.579% | Potency [11] | Potency [12] | Potency [13] | Potency [14] | Potency [15] | outcome [16]

O=[N+]([O-])c1cccc2c([N+](=O)[O-])cccc12
active: Potency [5] 49.2 µM | Potency [10] 49.2 µM
inactive: Potency [1] | Potency [2] | outcome [17] | activity change, positive = activation [19] -66% | Potency [6] | Potency [20] | Potency [9] | Potency [11] | Potency [12] | Potency [13] | Potency [14]

COC(=O)COc1ccc(Cl)cc1Cl
inactive: Potency [1] | Potency [2] | outcome [17] | activity change, positive = activation [19] 8.64% | Potency [4] | Potency [5] | Potency [6] | Potency [7] | Potency [20] | Potency [8] | Potency [9] | max response [10] 0.13% | Potency [11] | Potency [12] | Potency [13] | Potency [14] | Potency [15] | outcome [16]

CSc1nc(N=[N+]=[N-])nc(NC(C)C)n1
inactive: Potency [1] | Potency [2] | outcome [17] | Potency [3] | Potency [4] | Potency [6] | Potency [20] | Potency [9] | Potency [11] | Potency [12] | Potency [13] | Potency [14] | Potency [15] | outcome [16]

O=C(CCCN1CCC(n2c(=O)[nH]c3ccccc32)CC1)c1ccc(F)cc1
inactive: Potency [1] | Potency [2] | outcome [17] | Potency [3] | Potency [4] | Potency [6] | Potency [7] | Potency [20] | Potency [9] | max response [10] -27.9% | Potency [11] | Potency [13] | Potency [14] | Potency [15] | outcome [16]

CNC(=O)Oc1cccc(C(C)C)c1
inactive: Potency [1] | Potency [2] | outcome [17] | Potency [4] | Potency [5] | Potency [6] | Potency [7] | Potency [20] | Potency [8] | Potency [9] | max response [10] -3.66% | Potency [11] | Potency [12] | Potency [13] | Potency [14] | Potency [15] | outcome [16]

O=C(Nc1ccccc1)N(Cc1ccc(Cl)cc1)C1CCCC1
active: Potency [18] 54.5 µM | Potency [5] 24.5 µM | Potency [8] 21.9 µM | Potency [10] 24.5 µM
inactive: Potency [1] | Potency [2] | outcome [17] | activity change, positive = activation [19] -60.6% | Potency [6] | Potency [7] | Potency [20] | Potency [12] | Potency [14] | Potency [15] | outcome [16]

CC(Oc1ccc(Oc2ncc(C(F)(F)F)cc2Cl)cc1)C(=O)O (stereo not drawn)
inactive: Potency [2] | Potency [3] | activity change, positive = activation [19] -29.5% | Potency [5] | Potency [6] | Potency [7] | Potency [8] | Potency [9] | Potency [11] | Potency [12] | Potency [13] | Potency [14] | outcome [16]
active: Potency [1] 15.5 µM

O=S(=O)(O)C(F)(F)C(F)(F)C(F)(F)C(F)(F)C(F)(F)C(F)(F)F
inactive: Potency [1] | Potency [2] | outcome [17] | Potency [4] | Potency [5] | Potency [6] | Potency [7] | Potency [20] | Potency [9] | max response [10] 2.43% | Potency [12] | Potency [13] | Potency [14] | Potency [15] | outcome [16]

CCOP(=O)(OCC)OP(=O)(OCC)OCC
inactive: Potency [1] | Potency [2] | outcome [17] | Potency [3] | Potency [5] | Potency [6] | Potency [7] | Potency [20] | Potency [8] | Potency [9] | max response [10] 5.24% | Potency [12] | Potency [13] | Potency [14] | Potency [15] | outcome [16]

Source: PubChem BioAssay (Tox21)
